Test results taken from publication PMC7155171, “Probing the Open Global Health Chemical Diversity Library for Multistage-Active Starting Points for Next-Generation Antimalarials” (ACS Infectious Diseases, 2020).
Read-outs that look alike come from different tables or passages of the source. Whole data set: some 68,000 compounds, median “% viability” near 1.1, cut for the lowest 2% near 0.96. This excerpt belongs to a sample that is enriched for the lowest values. The numbers are fractions of the control, whatever unit the source prints.

Test system: P. falciparum (NF54) stage V gametocytes
Set-up: Mature stage V gametocyte viability, MitoTracker Red CMXRos high-content imaging
Conditions: primary screen, n=2, fraction of DMSO control, 72 h, 2 µM, inhibitor

SMILES	% viability [%]	% viability (Stg V Gam primary screen: Inhibition % (2uM) (n=2)) [%]
CCc1c(C)nn2c(=O)cc(C3CCN(C(=O)c4ccn(C)n4)C3)[nH]c12 (stereo not drawn) [DDD01056907]	1.06	–
Cn1ccc(C(=O)N2CCCC(c3cc(=O)n(C)[nH]3)C2)n1 (stereo not drawn) [DDD01060541]	0.9912	–
CCc1cc(=O)n2nc(C3CCN(C(=O)c4ccccn4)CC3)cc2[nH]1 [DDD01057364]	1.067	–
COCCC(=O)N1Cc2[nH]c3c(C)c(-c4cccs4)nn3c(=O)c2C1 [DDD01056578]	1.121	–
CC(=O)N1CCCN(C(=O)CCOc2ccc(C(C)C)cc2)CC1 [DDD01298039]	0.9627	–
CCc1c(C)[nH]c2cc(C3CCN(CCc4ccccc4)C3)nn2c1=O (stereo not drawn) [DDD01060567]	1.041	–
Cc1ccccc1CN(C)C(=O)CCC1=NC(=C2N=CN=N2)NO1 [DDD01062116]	1.259	–
Cc1[nH]n(Cc2ccc(F)cc2)c2nnc(N)c1-2 [DDD01012470]	1.161	–
Cc1nc(N2CCCC2)ncc1-c1cc(=O)n2ncnc2[nH]1 [DDD01038581]	1.014	–
Cn1nc(C2CC2)c(-c2ccc3c(c2)OCO3)c1N [DDD01074640]	1.305	–
Cc1[nH]n(C2CCCC2)c2nc(C(C)(C)CN3CCN(C)CC3)nc1-2 [DDD01248613]	1.14	–
Cc1cccc(C2N3CCC4(CC3)c3[nH]c5ccccc5c3CCN24)n1 (stereo not drawn) [DDD01058402]	1.009	–
Cc1[nH]n(C2CCS(=O)(=O)C2)c(=O)c1Cc1cccc(Cl)c1 (stereo not drawn) [DDD01026994]	1.159	–
CCc1cc(=O)n2nc(C3CCN(C(=O)c4ccncc4)CC3)cc2[nH]1 [DDD01057177]	1.239	–
CCc1cc(=O)n2nc(C3CCCN3C(=O)c3ccccn3)cc2[nH]1 (stereo not drawn) [DDD01057178]	1.278	–
COc1cc2c(cc1-c1nc3c[nH]n(C(C)C(C)C)c-3n1)OCO2 (stereo not drawn) [DDD01255421]	1.199	–
Cn1nc(C2CCC2)c(-c2ccc3c(c2)OCO3)c1N [DDD01074643]	1.107	–
COCCC(=O)N1CCC(c2cc(=O)n(C)[nH]2)C1 (stereo not drawn) [DDD01060470]	1.179	–
COc1cccc(Cn2nc(C)c3c(NC(=O)C(C)OC)[nH]nc32)c1 (stereo not drawn) [DDD01063202]	1.059	–
CCC(=O)Nc1[nH]nc2c1c(C)nn2Cc1cccc(OC)c1 [DDD01063148]	1.182	–
COc1cccc(F)c1-c1nc2c(C3CC3)[nH]n(C)c-2n1 [DDD01246655]	1.144	–
COc1ccc(-c2c(C)nn3c(N)c(C#N)nnc23)cc1 [DDD01035158]	1.096	–
Cn1cc(C(=O)N2CCCC(c3cc(=O)n(C)[nH]3)C2)cn1 (stereo not drawn) [DDD01060486]	1.105	–
CCc1ccc(C(C)NC(=O)CCC2=NC(=C3N=CN=N3)NO2)cc1 (stereo not drawn) [DDD01068289]	1.032	–
COc1ccc(-c2c(C(C)C)nn3c(N)c(C#N)nnc23)cc1 [DDD01035184]	0.9469	–
COc1cc2c(cc1-c1nc3c[nH]n(C(C)C4CC4)c-3n1)OCO2 (stereo not drawn) [DDD01244142]	1.215	–

SMILES	% viability [%]	% viability (Stg V Gam primary screen: Inhibition % (2uM) (n=2)) [%]
COc1cccc(CN(C)CC2=Nc3ccccc3S(=O)(=O)N2)c1 [DDD01073248]	–	1.218
CCn1[nH]cc2nc(-c3cc(OC)c(OC)cc3OC)nc1-2 [DDD01254934]	1.131	–
Cc1ncsc1C(=O)N1CCCCC1c1cc2[nH]c(C)c(C)c(=O)n2n1 (stereo not drawn) [DDD01059037]	1.19	–
CN(Cc1ccc(F)c(F)c1)C(=O)CCC1=NC(=C2N=CN=N2)NO1 [DDD01062114]	1.185	–
Cc1cc(=O)n2nc(C3CCN(C(=O)c4ccccn4)CC3)cc2[nH]1 [DDD01057174]	1.036	–
Clc1cccc(-c2cccc(N3CCC(NC4CCOCC4)CC3)c2)c1 [DDD01252000]	1.106	–
COc1cccc(C2=NN=CC2=C2NC(CN3CCCC3)=NO2)c1 [DDD01247208]	1.119	–
Cc1[nH]n(C2CCS(=O)(=O)C2)c(=O)c1Cc1ccccc1Cl (stereo not drawn) [DDD01026964]	1.154	–
COCC(=O)N1Cc2[nH]c3c(C)c(-c4cccs4)nn3c(=O)c2C1 [DDD01056747]	0.9901	–
COc1cc2c(cc1-c1nc3c[nH]n(C)c-3n1)OCO2 [DDD01248770]	1.141	–
CCc1nc(CN(C)C2CCN(CCn3cc(C#N)cn3)C2)no1 (stereo not drawn) [DDD01304196]	1.045	–
CCCc1nn(C)c(N)c1-c1ccc2c(c1)OCO2 [DDD01074641]	1.2104	–
CCc1nn2c(N)c(C#N)nnc2c1-c1ccc(OC)cc1 [DDD01035159]	1.1	–
CCc1c(C)nn2c(=O)cc(C3CCN(C(=O)C4CC4)C3)[nH]c12 (stereo not drawn) [DDD01057056]	1.097	–
COc1cc2c(cc1-c1nc3c[nH]n(C(C)C)c-3n1)OCO2 [DDD01249461]	1.226	–
Cc1cc(=O)n(-c2ccc3nnc(C)n3n2)[nH]1 [DDD01038570]	1.151	–
CC(NC(=O)CCC1=NC(=C2N=CN=N2)NO1)c1ccc(F)cc1F (stereo not drawn) [DDD01068293]	1.218	–
CCC(CO)N(Cc1cccnc1)C(=O)c1ccc(C(F)(F)F)nc1O (stereo not drawn) [DDD01253913]	1.193	–
Cc1[nH]n(C2CCCCC2)c2nc(C(C)(C)CN3CCOCC3)nc1-2 [DDD01254749]	1.099	–
Cc1[nH]n(C2CCS(=O)(=O)C2)c(=O)c1CCc1ccccc1 (stereo not drawn) [DDD01026977]	1.342	–
Cc1nc(O)cc(CCNC(=O)CC[C@@H]2CCCN3CCCC[C@H]23)n1 [DDD01256003]	1.201	–
CCc1nn(C)c(N)c1-c1ccc2c(c1)OCO2 [DDD01074639]	1.278	–
Cc1ccc(S(=O)(=O)Cc2noc([C@@H]3C[C@@H](O)CN3C(C)C)n2)cc1 [DDD01025534]	1.063	–
Cc1ccc(CN2CCc3c([nH]c4cc(C5CC5)nn4c3=O)C2)s1 [DDD01058491]	1.123	–
Cc1[nH]n(-c2ccc(F)cc2)c2nnc(N)c1-2 [DDD01065623]	1.104	–
